The supplement of paper PMC10849652
Targets with a hit are over-represented here; the source holds about 7,900 in all. About 0.6% of all pairs of compound and target were hits.

Experiments:
Assay in all cases: log2 fold change, soluble protein after heating vs DMSO (PISA); higher = thermal stabilisation; K562 cells, 10 uM, 30 min; active = over 0.2 and 3.5 SD of the protein, either way, in both replicates (recomputed)
[1] = compound: CS(=O)(=O)c1ccc(-c2cnc(N)c(C(=O)Nc3ccccc3)n2)cc1
Summary of the method: (§1)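 K562 cells at 2×10^6 cells/mL were treated with 10 μM compound for 30 min. Aliquots were heated for 3 min across 48°C-58°C, pooled, and extracted in PBS with 0.5% NP-40 at 4°C; soluble protein was the supernatant after 21,000xg for 90 min. Soluble protein was quantified by TMTpro 16plex LC-MS/MS with channel sums equalised, and reported as log2 fold change in thermal stability against DMSO controls, with values from duplicates.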

crizotinib = compound: C[C@@H](Oc1cc(-c2cnn(C3CCNCC3)c2)cnc1N)c1c(Cl)ccc(F)c1Cl [crizotinib]
Summary of the method: as §1

[2] = compound: C[C@@H]1COCCN1C2=NC(=NC(=C2)C3(CC3)S(=O)(=O)C)C4=C5C=CNC5=CC=C4
Summary of the method: as §1

[3] = compound: C[C@H](C1=CC=C(C=C1)C(=O)NC2=C3C=CNC3=NC=C2)N
Summary of the method: as §1

duvelisib = compound: C[C@H](Nc1ncnc2nc[nH]c12)c1cc2cccc(Cl)c2c(=O)n1-c1ccccc1 [duvelisib]
Summary of the method: as §1

gandotinib = compound: Cc1cc(Nc2cc(CN3CCOCC3)c3nc(C)c(Cc4ccc(Cl)cc4F)n3n2)n[nH]1 [gandotinib]
Summary of the method: as §1

tozasertib = compound: Cc1cc(Nc2cc(N3CCN(C)CC3)nc(Sc3ccc(NC(=O)C4CC4)cc3)n2)n[nH]1 [tozasertib]
Summary of the method: as §1

[4] = compound: Cc1cc(SCc2sc(-c3ccc(C(F)(F)F)cc3)nc2C)ccc1OCC(=O)O
Summary of the method: as §1

doramapimod = compound: Cc1ccc(-n2nc(C(C)(C)C)cc2NC(=O)Nc2ccc(OCCN3CCOCC3)c3ccccc23)cc1 [doramapimod]
Summary of the method: as §1

ispinesib = compound: Cc1ccc(C(=O)N(CCCN)[C@@H](c2nc3cc(Cl)ccc3c(=O)n2Cc2ccccc2)C(C)C)cc1 [ispinesib]
Summary of the method: as §1

bafetinib = compound: Cc1ccc(NC(=O)c2ccc(CN3CC[C@H](N(C)C)C3)c(C(F)(F)F)c2)cc1Nc1nccc(-c2cncnc2)n1 [bafetinib]
Summary of the method: as §1

[5] = compound: Cc1cccc(CC(=O)N2CCc3c2ccc(-c2cn(C)c4ncnc(N)c24)c3F)n1
Summary of the method: as §1

nilotinib = compound: Cc1cn(-c2cc(NC(=O)c3ccc(C)c(Nc4nccc(-c5cccnc5)n4)c3)cc(C(F)(F)F)c2)cn1 [nilotinib]
Summary of the method: as §1

[6] = compound: Cc1nc(Nc2n[nH]c3c2CN(C(=O)N[C@H](CN(C)C)c2ccccc2)C3(C)C)c2sccc2n1
Summary of the method: as §1

dasatinib = compound: Cc1nc(Nc2ncc(C(=O)Nc3c(C)cccc3Cl)s2)cc(N2CCN(CCO)CC2)n1 [dasatinib]
Summary of the method: as §1

[7] = compound: Cc1ncc(-c2ccnc(Nc3ccc(S(C)(=O)=O)cc3)n2)n1C(C)C
Summary of the method: as §1

[8] = compound: Cn1cc(-c2ccc3c(c2)CCN3C(=O)Cc2cccc(C(F)(F)F)c2)c2c(N)ncnc21
Summary of the method: as §1

[9] = compound: Cn1cc(-c2ccc3nnc(C(F)(F)c4ccc5ncccc5c4)n3n2)cn1
Summary of the method: as §1

tipifarnib = compound: Cn1cncc1[C@@](N)(c1ccc(Cl)cc1)c1ccc2c(c1)c(-c1cccc(Cl)c1)cc(=O)n2C [tipifarnib]
Summary of the method: as §1

mubritinib = compound: FC(F)(F)c1ccc(/C=C/c2nc(COc3ccc(CCCCn4ccnn4)cc3)co2)cc1 [mubritinib]
Summary of the method: as §1

Measured: log2 fold change

FBL (UniProt P22087)
Chain of UniProt P22087 (P22087 whole entry, looked up): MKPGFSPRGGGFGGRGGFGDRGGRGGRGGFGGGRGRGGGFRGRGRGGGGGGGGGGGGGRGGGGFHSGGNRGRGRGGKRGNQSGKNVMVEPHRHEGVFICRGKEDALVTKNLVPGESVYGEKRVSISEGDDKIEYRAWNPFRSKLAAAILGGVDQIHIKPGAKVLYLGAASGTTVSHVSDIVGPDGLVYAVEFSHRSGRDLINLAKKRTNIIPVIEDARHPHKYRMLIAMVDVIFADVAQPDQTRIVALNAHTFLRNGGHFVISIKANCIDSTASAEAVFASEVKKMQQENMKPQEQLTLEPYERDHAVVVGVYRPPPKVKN
inactive: [1] -0.054 | crizotinib 0.075 | [2] -0.266 | [3] 0.379 | duvelisib -0.084 | gandotinib 0.124 | tozasertib -0.043 | [4] -0.01 | doramapimod 0.279 | ispinesib 0.097 | bafetinib 0.29 | [5] -0.039 | nilotinib 0.094 | [6] -0.017 | dasatinib 0.454 | [7] -0.01 | [8] -0.337 | [9] -0.097 | tipifarnib 0.301 | mubritinib -0.241

HNRNPUL2 (UniProt Q1KMD3)
inactive: [1] -0.092 | crizotinib -0.033 | [2] -0.05 | [3] 0.123 | duvelisib -0.096 | gandotinib -0.005 | tozasertib -0.058 | [4] 0.015 | doramapimod 0.041 | ispinesib 0.004 | bafetinib 0 | [5] -0.083 | nilotinib -0.001 | [6] 0.033 | dasatinib 0.098 | [7] 0.097 | [8] -0.147 | [9] -0.035 | tipifarnib 0.03 | mubritinib -0.137

HIST2H2BF isoform 2 (UniProt Q5QNW6)
inactive: [1] -0.049 | crizotinib -0.095 | [2] -0.279 | [3] 0.38 | duvelisib -0.051 | gandotinib -0.018 | tozasertib 0.119 | [4] -0.064 | doramapimod 0.253 | ispinesib -0.178 | bafetinib 0.211 | [5] -0.189 | nilotinib -0.044 | [6] -0.006 | dasatinib 0.147 | [7] 0.012 | [8] -0.358 | [9] -0.098 | tipifarnib -0.018 | mubritinib -0.173

HNRNPH1 (UniProt P31943)
Chain of UniProt P31943 (P31943 whole entry, looked up): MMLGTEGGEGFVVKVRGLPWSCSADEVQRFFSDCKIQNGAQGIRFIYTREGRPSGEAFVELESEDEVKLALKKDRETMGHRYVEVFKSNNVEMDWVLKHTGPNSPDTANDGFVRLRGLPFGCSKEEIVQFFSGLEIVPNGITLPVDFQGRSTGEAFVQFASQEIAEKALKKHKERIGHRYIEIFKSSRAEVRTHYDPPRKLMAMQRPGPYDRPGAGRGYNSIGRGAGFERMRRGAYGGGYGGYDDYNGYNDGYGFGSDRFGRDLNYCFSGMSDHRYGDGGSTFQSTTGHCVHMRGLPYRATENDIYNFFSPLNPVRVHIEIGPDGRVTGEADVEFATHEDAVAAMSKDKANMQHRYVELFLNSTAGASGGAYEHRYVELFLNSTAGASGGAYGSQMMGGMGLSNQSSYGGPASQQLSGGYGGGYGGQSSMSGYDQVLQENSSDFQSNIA
inactive: [1] 0.027 | crizotinib -0.171 | [2] -0.012 | [3] 0.02 | duvelisib -0.026 | gandotinib -0.017 | tozasertib -0.01 | [4] 0.126 | doramapimod -0.012 | ispinesib -0.068 | bafetinib 0.004 | [5] 0.037 | nilotinib -0.141 | [6] -0.236 | dasatinib -0.083 | [7] -0.116 | [8] 0.022 | [9] 0.055 | tipifarnib -0.124 | mubritinib -0.044

GINS2 (UniProt Q9Y248)
inactive: [1] -0.066 | crizotinib -0.036 | [2] -0.046 | [3] -0.15 | duvelisib 0.164 | gandotinib 0.004 | tozasertib 0.145 | [4] 0.247 | doramapimod 0.026 | ispinesib 0.167 | bafetinib -0.025 | [5] 0.106 | nilotinib -0.024 | [6] -0.031 | dasatinib -0.265 | [7] 0.03 | [8] -0.057 | [9] -0.111 | tipifarnib -0.064 | mubritinib 0.03

HEATR5B (UniProt Q9P2D3)
Chain of UniProt Q9P2D3 (Q9P2D3 whole entry, looked up): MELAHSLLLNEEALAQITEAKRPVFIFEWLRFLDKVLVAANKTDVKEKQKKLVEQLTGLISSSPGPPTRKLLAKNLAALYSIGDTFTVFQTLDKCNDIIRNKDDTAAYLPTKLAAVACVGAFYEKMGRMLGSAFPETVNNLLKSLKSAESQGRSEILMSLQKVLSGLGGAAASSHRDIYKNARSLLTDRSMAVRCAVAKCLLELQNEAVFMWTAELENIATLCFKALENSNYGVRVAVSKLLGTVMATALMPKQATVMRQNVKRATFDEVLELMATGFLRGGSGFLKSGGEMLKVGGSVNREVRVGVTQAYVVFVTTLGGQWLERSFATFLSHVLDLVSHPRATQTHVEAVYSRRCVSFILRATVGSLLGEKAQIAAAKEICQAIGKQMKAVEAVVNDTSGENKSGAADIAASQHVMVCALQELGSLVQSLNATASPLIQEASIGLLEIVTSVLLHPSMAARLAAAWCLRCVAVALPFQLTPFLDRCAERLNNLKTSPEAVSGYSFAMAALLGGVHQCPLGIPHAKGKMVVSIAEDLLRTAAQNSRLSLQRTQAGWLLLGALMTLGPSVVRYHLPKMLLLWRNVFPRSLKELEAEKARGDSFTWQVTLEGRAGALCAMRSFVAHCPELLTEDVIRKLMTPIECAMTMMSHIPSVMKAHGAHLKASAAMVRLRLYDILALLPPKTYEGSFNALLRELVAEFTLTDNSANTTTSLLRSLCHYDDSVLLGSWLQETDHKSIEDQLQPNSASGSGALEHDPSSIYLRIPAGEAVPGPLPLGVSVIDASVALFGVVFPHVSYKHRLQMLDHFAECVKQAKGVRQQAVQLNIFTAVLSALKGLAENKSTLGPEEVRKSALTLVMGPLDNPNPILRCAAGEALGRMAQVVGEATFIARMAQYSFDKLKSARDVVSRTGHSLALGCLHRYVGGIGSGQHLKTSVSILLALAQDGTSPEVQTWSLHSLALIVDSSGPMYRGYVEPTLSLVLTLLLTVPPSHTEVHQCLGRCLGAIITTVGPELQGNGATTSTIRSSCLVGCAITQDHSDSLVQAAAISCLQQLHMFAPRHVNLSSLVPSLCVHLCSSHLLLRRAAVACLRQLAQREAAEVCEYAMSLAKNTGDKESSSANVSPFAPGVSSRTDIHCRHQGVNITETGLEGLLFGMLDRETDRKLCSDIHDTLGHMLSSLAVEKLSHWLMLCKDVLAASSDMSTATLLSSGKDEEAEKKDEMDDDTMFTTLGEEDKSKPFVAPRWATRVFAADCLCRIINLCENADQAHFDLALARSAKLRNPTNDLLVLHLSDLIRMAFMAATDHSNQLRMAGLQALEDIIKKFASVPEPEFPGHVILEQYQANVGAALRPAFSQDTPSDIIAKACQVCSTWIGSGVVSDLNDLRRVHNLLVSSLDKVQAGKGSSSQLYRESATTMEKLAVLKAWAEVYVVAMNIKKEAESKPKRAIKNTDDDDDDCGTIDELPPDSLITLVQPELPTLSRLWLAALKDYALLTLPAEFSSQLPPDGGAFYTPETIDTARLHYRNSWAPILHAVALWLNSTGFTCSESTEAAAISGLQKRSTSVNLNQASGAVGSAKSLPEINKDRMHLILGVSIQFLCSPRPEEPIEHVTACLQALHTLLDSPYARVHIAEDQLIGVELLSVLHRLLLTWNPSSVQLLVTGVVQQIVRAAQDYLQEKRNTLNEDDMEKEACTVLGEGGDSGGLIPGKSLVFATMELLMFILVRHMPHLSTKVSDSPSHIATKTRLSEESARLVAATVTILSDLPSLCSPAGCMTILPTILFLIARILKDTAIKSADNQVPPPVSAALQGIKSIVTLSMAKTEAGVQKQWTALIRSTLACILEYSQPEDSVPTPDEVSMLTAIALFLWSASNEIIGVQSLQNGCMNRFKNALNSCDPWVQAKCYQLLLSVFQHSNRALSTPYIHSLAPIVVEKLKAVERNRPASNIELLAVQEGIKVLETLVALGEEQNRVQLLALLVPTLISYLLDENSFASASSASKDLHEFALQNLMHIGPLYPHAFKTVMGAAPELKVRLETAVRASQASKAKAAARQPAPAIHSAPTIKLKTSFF
inactive: [1] 0.055 | crizotinib -0.058 | [2] -0.11 | [3] 0.103 | duvelisib -0.026 | gandotinib -0.039 | tozasertib -0.019 | [4] 0.036 | doramapimod -0.015 | ispinesib -0.021 | bafetinib -0.007 | [5] 0.014 | nilotinib -0.049 | [6] -0.066 | dasatinib -0.119 | [7] 0.072 | [8] -0.029 | [9] -0.012 | tipifarnib -0.052 | mubritinib 0.034

HRAS (UniProt P01112)
Chain of UniProt P01112 (P01112 whole entry, looked up): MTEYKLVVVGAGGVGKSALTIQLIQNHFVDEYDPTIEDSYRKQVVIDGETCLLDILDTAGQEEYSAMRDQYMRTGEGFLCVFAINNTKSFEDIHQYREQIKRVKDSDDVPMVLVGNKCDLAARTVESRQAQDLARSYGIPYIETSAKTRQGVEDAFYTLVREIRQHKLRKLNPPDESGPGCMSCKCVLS
inactive: [1] -0.064 | crizotinib 0.18 | [2] -0.129 | [3] -0.057 | duvelisib -0.025 | gandotinib 0.068 | tozasertib -0.149 | [4] -0.077 | doramapimod -0.032 | ispinesib 0.22 | bafetinib -0.033 | [5] 0.063 | nilotinib 0.109 | [6] 0.024 | dasatinib 0 | [7] 0.003 | [8] 0.041 | [9] -0.007 | tipifarnib 0.006 | mubritinib 0.033

GCDH (UniProt Q92947)
inactive: [1] 0.004 | crizotinib 0.058 | [2] 0.112 | [3] -0.032 | duvelisib 0.098 | gandotinib 0.076 | tozasertib -0.107 | [4] -0.021 | doramapimod -0.012 | ispinesib 0.041 | bafetinib -0.047 | [5] 0.007 | nilotinib 0.002 | [6] 0.017 | dasatinib -0.059 | [7] -0.001 | [8] 0.08 | [9] -0.129 | tipifarnib -0.007 | mubritinib -0.028

GLCCI1 (UniProt Q86VQ1)
Chain of UniProt Q86VQ1 (Q86VQ1 whole entry, looked up): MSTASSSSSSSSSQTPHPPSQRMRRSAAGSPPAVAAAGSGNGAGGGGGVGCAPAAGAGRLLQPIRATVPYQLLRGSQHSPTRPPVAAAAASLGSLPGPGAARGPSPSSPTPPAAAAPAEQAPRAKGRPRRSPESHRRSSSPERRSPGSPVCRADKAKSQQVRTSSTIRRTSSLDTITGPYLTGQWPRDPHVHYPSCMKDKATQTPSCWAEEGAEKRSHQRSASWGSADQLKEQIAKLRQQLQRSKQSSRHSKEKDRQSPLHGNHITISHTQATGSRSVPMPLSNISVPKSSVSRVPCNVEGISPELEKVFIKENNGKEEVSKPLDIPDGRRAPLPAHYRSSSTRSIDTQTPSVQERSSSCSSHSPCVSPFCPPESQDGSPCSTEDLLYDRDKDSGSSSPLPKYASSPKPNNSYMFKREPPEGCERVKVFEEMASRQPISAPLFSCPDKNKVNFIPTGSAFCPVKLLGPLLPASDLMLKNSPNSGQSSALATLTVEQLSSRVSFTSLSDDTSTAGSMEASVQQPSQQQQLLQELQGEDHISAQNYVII
inactive: [1] -0.008 | crizotinib 0.045 | [2] 0.024 | [3] 0.026 | duvelisib 0.023 | gandotinib 0.079 | tozasertib 0.009 | [4] 0.044 | doramapimod -0.032 | ispinesib 0.239 | bafetinib -0.074 | [5] 0.037 | nilotinib 0.073 | [6] -0.103 | dasatinib -0.066 | [7] -0.094 | [8] 0.03 | [9] -0.175 | tipifarnib 0.075 | mubritinib 0.011

GATD1 (UniProt Q8NB37)
Chain of UniProt Q8NB37 (Q8NB37 whole entry, looked up): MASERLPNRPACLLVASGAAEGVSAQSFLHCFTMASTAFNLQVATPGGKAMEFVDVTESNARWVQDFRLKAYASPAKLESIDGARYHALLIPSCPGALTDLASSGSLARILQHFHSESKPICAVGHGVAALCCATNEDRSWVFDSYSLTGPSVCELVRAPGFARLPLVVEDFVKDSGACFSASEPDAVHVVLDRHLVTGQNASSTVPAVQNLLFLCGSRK
inactive: [1] -0.026 | crizotinib 0.023 | [2] -0.256 | [3] 0.012 | duvelisib 0.124 | gandotinib 0.052 | tozasertib -0.075 | [4] 0.033 | doramapimod 0.163 | ispinesib -0.005 | bafetinib 0.008 | [5] -0.021 | nilotinib 0.059 | [6] -0.016 | dasatinib -0.011 | [7] 0.119 | [8] 0.046 | [9] 0.015 | tipifarnib 0.029 | mubritinib 0.035

HADHA (UniProt P40939)
Chain of UniProt P40939 (P40939 whole entry, looked up): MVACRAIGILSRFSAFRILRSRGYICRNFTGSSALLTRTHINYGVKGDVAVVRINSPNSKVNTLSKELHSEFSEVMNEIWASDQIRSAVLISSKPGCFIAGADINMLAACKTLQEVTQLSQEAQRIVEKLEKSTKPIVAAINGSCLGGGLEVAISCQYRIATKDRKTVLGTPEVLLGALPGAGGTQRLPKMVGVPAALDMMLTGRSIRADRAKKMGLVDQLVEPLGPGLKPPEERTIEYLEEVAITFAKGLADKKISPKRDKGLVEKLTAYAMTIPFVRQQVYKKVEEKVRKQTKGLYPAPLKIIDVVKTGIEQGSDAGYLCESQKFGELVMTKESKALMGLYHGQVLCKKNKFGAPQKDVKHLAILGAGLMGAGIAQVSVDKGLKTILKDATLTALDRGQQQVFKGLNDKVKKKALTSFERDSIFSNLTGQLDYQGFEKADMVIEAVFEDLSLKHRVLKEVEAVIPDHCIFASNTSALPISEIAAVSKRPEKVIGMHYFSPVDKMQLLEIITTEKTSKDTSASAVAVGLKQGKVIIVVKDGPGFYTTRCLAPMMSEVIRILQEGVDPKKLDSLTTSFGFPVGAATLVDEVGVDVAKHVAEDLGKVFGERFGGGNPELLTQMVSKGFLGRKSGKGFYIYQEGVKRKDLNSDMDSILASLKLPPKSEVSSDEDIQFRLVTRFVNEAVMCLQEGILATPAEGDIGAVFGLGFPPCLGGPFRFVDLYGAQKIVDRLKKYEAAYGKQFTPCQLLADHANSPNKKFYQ
inactive: [1] -0.058 | crizotinib 0.079 | [2] 0.068 | [3] -0.017 | duvelisib 0.201 | gandotinib 0.086 | tozasertib -0.154 | [4] 0.154 | doramapimod 0.176 | ispinesib 0.171 | bafetinib 0.293 | [5] 0.097 | nilotinib 0.049 | [6] -0.078 | dasatinib -0.05 | [7] 0.036 | [8] 0.203 | [9] 0.069 | tipifarnib -0.304
active: mubritinib 0.685

GSTP1 (UniProt P09211)
Chain of UniProt P09211 (P09211 whole entry, looked up): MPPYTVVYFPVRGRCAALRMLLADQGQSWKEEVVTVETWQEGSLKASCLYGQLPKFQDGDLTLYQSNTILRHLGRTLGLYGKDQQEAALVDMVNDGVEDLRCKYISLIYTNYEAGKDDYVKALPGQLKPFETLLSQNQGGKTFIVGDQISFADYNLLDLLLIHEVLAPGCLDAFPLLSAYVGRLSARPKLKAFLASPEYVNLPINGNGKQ
inactive: [1] 0.023 | crizotinib 0.038 | [2] 0.033 | [3] -0.067 | duvelisib 0.037 | gandotinib -0.005 | tozasertib -0.008 | [4] 0 | doramapimod -0.019 | ispinesib 0.058 | bafetinib -0.061 | [5] -0.021 | nilotinib -0.018 | [6] -0.017 | dasatinib -0.014 | [7] 0.007 | [8] 0.032 | [9] 0.038 | tipifarnib -0.007 | mubritinib 0.038

HADHB (UniProt P55084)
active: mubritinib 0.571
inactive: [1] -0.087 | crizotinib 0.109 | [2] 0.099 | [3] -0.023 | duvelisib 0.229 | gandotinib 0.083 | tozasertib -0.112 | [4] 0.138 | doramapimod 0.167 | ispinesib 0.199 | bafetinib 0.251 | [5] 0.132 | nilotinib 0.074 | [6] -0.106 | dasatinib -0.072 | [7] 0.032 | [8] 0.155 | [9] 0.108 | tipifarnib -0.264

HDDC2 (UniProt Q7Z4H3)
inactive: [1] 0.044 | crizotinib -0.058 | [2] 0.106 | [3] -0.103 | duvelisib 0.04 | gandotinib 0.032 | tozasertib 0.026 | [4] 0.024 | doramapimod 0.031 | ispinesib 0.228 | bafetinib -0.015 | [5] 0.039 | nilotinib 0.057 | [6] -0.005 | dasatinib -0.01 | [7] -0.003 | [8] 0.069 | [9] -0.008 | tipifarnib -0.091 | mubritinib 0.043

FASTKD1 (UniProt Q53R41)
active: [6] 0.54
inactive: [1] 0.097 | crizotinib 0.001 | [2] 0.097 | [3] -0.027 | duvelisib 0.035 | gandotinib -0.284 | tozasertib -0.253 | [4] 0.12 | doramapimod 0.037 | ispinesib -0.013 | bafetinib 0.098 | [5] -0.021 | nilotinib -0.183 | dasatinib -0.168 | [7] -0.053 | [8] 0.217 | [9] -0.064

HMGB3 (UniProt O15347)
Chain of UniProt O15347 (O15347 whole entry, looked up): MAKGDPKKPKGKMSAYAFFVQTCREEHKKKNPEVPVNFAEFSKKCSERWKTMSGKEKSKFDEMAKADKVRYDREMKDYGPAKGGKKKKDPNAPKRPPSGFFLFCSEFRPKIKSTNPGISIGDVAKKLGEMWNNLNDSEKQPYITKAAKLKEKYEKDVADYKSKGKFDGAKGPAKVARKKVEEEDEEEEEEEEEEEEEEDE
inactive: [1] 0.045 | crizotinib 0.026 | [2] -0.018 | [3] -0.071 | duvelisib 0.01 | gandotinib 0.01 | tozasertib 0.029 | [4] -0.001 | doramapimod 0.002 | ispinesib 0.1 | bafetinib -0.057 | [5] -0.009 | nilotinib 0.051 | [6] -0.013 | dasatinib 0.066 | [7] 0.03 | [8] 0.014 | [9] -0.084 | tipifarnib -0.024 | mubritinib 0.01
